Several values for one entry are separate records, joined by “and”; a condition that tells them apart may be missing. Equal values may be shown once. About 2,000 (36%) of roughly 5,500 compounds were called active. Inconclusive results (about 18%) are left out. No stated cut-off is given here; in the data, active means normalized growth mostly below about 0.91 (no sharp cut-off); inconclusive means no clear call, values can overlap the other calls; inactive means mostly above about 0.92. The list shows a part of the results.
Test: chemical genetic growth profiling, strain panel (AID 1159580);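 further: tested at 20 µM; growth read once vehicle control cultures reached saturation at 30 °C; 1 = growth at the plate median or of vehicle wells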
Settings: S. cerevisiae deletion strains, growth OD

Measured: normalized growth

CC1=CC(=O)CC(C)(C)C1(O)/C=C/C(C)=C\C(=O)O (stereo not given)
inactive: locus YAL013W, strain DEP1, stronger effect = lower value 0.986 | locus YAL021C, strain ccr4, stronger effect = lower value 0.996 | locus YAL026C, strain drs2, stronger effect = lower value 1.03 | locus YAL030W, strain snc1, stronger effect = lower value 1.02 | locus YBL061C, strain skt5, stronger effect = lower value 1.02 | locus YBR009C, strain hhf1, stronger effect = lower value 1.01 | locus YBR021W, strain FUR4, stronger effect = lower value 1.02 | locus YBR023C, strain chs3, stronger effect = lower value 1.03 | locus YBR171W, strain sec66, stronger effect = lower value 1.02 | locus YBR229C, strain ROT2, stronger effect = lower value 0.948 | locus YBR231C, strain swc5, stronger effect = lower value 1.03 | locus YBR279W, strain paf1, stronger effect = lower value 1.01 | locus YCL011C, strain gbp2, stronger effect = lower value 1.02 | locus YCL016C, strain dcc1, stronger effect = lower value 1.01 | locus YCL029C, strain bik1, stronger effect = lower value 0.973 | locus YCL069W, strain vba3, stronger effect = lower value 1.01 | locus YCR088W, strain abp1, stronger effect = lower value 1.03 | locus YDL005C, strain med2, stronger effect = lower value 1.03 | locus YDL035C, strain GPR1, stronger effect = lower value 0.981 | locus YDL040C, strain nat1, stronger effect = lower value 1.02 | locus YDL074C, strain BRE1, stronger effect = lower value 0.985 | locus YDL101C, strain DUN1, stronger effect = lower value 0.987 | locus YDL134C, strain PPH21, stronger effect = lower value 0.984 | locus YDL185W, strain tfp1, stronger effect = lower value 0.953 | locus YDL192W, strain arf1, stronger effect = lower value 0.983 | locus YDR001C, strain nth1, stronger effect = lower value 1.03 | locus YDR069C, strain doa4, stronger effect = lower value 1.04 | locus YDR101C, strain arx1, stronger effect = lower value 1.01 | locus YDR137W, strain rgp1, stronger effect = lower value 1.01 | locus YDR150W, strain NUM1, stronger effect = lower value 0.979 | locus YDR159W, strain sac3, stronger effect = lower value 1.03 | locus YDR162C, strain NBP2, stronger effect = lower value 0.979 | locus YDR195W, strain ref2 1.03 | locus YDR297W, strain sur2, stronger effect = lower value 1.03 | locus YDR318W, strain mcm21, stronger effect = lower value 0.979 | locus YDR334W, strain swr1, stronger effect = lower value 1.02 | locus YDR335W, strain msn5, stronger effect = lower value 1.03 | locus YDR388W, stronger effect = lower value 0.985 | locus YDR392W, strain spt3, stronger effect = lower value 1.01 | locus YDR502C, strain sam2, stronger effect = lower value 0.993 | locus YEL003W, strain gim4, stronger effect = lower value 1.02 | locus YEL037C, strain rad23, stronger effect = lower value 1.02 | locus YEL061C, strain CIN8 (second series), stronger effect = lower value 1.03 | locus YEL061C, strain CIN8, stronger effect = lower value 0.986 | locus YER015W, strain faa2, stronger effect = lower value 1.02 | locus YER016W, strain bim1, stronger effect = lower value 1.01 | locus YER110C, stronger effect = lower value 0.96 | locus YER111C, strain swi4, stronger effect = lower value 1.02 | locus YER155C, strain BEM2 (second series), stronger effect = lower value 1.05 | locus YER155C, strain BEM2, stronger effect = lower value 0.995 | locus YER167W, strain BCK2, stronger effect = lower value 0.988 | locus YFR010W, strain ubp6, stronger effect = lower value 1.04 | locus YGL078C, strain dbp3, stronger effect = lower value 0.987 | locus YGL086W, strain mad1, stronger effect = lower value 1 | locus YGL167C, strain pmr1, stronger effect = lower value 1.01 | locus YGL173C, strain kem1, stronger effect = lower value 1.01 | locus YGL227W, strain vid30, stronger effect = lower value 1.03 | locus YGL240W, strain doc1, stronger effect = lower value 1.03 | locus YGL248W, strain PDE1, stronger effect = lower value 0.977 | locus YGL253W, strain hxk2, stronger effect = lower value 1.03 | locus YGR078C, strain PAC10, stronger effect = lower value 0.983 | locus YGR135W, strain pre9, stronger effect = lower value 0.976 | locus YGR252W, strain gcn5, stronger effect = lower value 0.976 | locus YHR013C, strain ard1, stronger effect = lower value 1.03 | locus YHR027C, strain rpn1, stronger effect = lower value 1.02 | locus YHR030C, strain SLT2, stronger effect = lower value 0.988 and 1.01 | locus YHR079C, strain IRE1 (second series), stronger effect = lower value 0.974 | locus YHR079C, strain IRE1, stronger effect = lower value 0.974 | locus YHR094C, strain hxt1, stronger effect = lower value 0.966 | locus YHR129C, strain ARP1, stronger effect = lower value 0.989 | locus YHR142W, strain chs7, stronger effect = lower value 1.02 | locus YHR200W, strain rpn10, stronger effect = lower value 0.984 | locus YIL066C, strain RNR3, stronger effect = lower value 0.976 | locus YIL073C, strain SPO22, stronger effect = lower value 0.896 | locus YIL125W, strain kgd1, stronger effect = lower value 0.982 | locus YIR030C, strain dcg1, stronger effect = lower value 0.983 | locus YJL092W, strain hpr5, stronger effect = lower value 1.02 | locus YJL095W, strain BCK1 (second series), stronger effect = lower value 1.02 | locus YJL095W, strain BCK1, stronger effect = lower value 0.989 and 1.04 | locus YJL115W, strain asf1, stronger effect = lower value 1.03 | locus YJL129C, strain trk1, stronger effect = lower value 1.08 | locus YJL134W, strain LCB3, stronger effect = lower value 0.973 | locus YJL154C, strain vps35, stronger effect = lower value 1.02 | locus YJL164C, strain tpk1, stronger effect = lower value 1.01 | locus YJL166W, strain qcr8, stronger effect = lower value 1.04 | locus YJL168C, strain set2, stronger effect = lower value 0.982 | locus YJL187C, strain SWE1 (second series), stronger effect = lower value 0.972 | locus YJR043C, strain POL32, stronger effect = lower value 0.978 | locus YJR066W, strain TOR1, stronger effect = lower value 0.929 | locus YJR075W, strain HOC1, stronger effect = lower value 0.985 | locus YKL009W, strain mrt4, stronger effect = lower value 0.966 | locus YKL068W, stronger effect = lower value 0.973 | locus YKL085W, strain MDH1 (second series), stronger effect = lower value 0.983 | locus YKL085W, strain MDH1, stronger effect = lower value 0.983 | locus YKL160W, strain elf1, stronger effect = lower value 1.03 | locus YKR001C, strain vps1, stronger effect = lower value 0.975 | locus YKR026C, strain gcn3, stronger effect = lower value 1.03 | locus YKR091W, strain srl3, stronger effect = lower value 1.02 | locus YLL001W, strain dnm1, stronger effect = lower value 1.03 | locus YLL026W, stronger effect = lower value 1.02 | locus YLL041C, strain sdh2, stronger effect = lower value 1.02 | locus YLR027C, strain aat2, stronger effect = lower value 1.03 | locus YLR039C, strain RIC1, stronger effect = lower value 0.959 | locus YLR058C, strain SHM2, stronger effect = lower value 0.973 | locus YLR102C, strain apc9, stronger effect = lower value 0.974 | locus YLR113W, strain HOG1, stronger effect = lower value 1.07 | locus YLR221C, strain rsa3, stronger effect = lower value 1.01 | locus YLR258W, strain gsy2, stronger effect = lower value 1.02 | locus YLR262C, strain YPT6 (second series), stronger effect = lower value 1.04 | locus YLR262C, strain YPT6, stronger effect = lower value 0.941 | locus YLR268W, strain sec22, stronger effect = lower value 0.993 | locus YLR320W, strain mms22, stronger effect = lower value 1.02 | locus YLR330W, strain CHS5, stronger effect = lower value 0.992 | locus YLR342W, strain FKS1 (second series), stronger effect = lower value 0.984 | locus YLR342W, strain FKS1, stronger effect = lower value 1.03 | locus YLR357W, strain rsc2, stronger effect = lower value 1.02 | locus YLR370C, strain arc18, stronger effect = lower value 1.03 | locus YLR371W, strain rom2, stronger effect = lower value 0.952 | locus YLR384C, strain iki3, stronger effect = lower value 1.02 | locus YLR418C, strain cdc73, stronger effect = lower value 0.93 | locus YML016C, strain PPZ1, stronger effect = lower value 0.994 | locus YML032C, strain rad52, stronger effect = lower value 0.97 | locus YML120C, strain ndi1, stronger effect = lower value 1.02 | locus YML124C, strain tub3, stronger effect = lower value 0.976 | locus YMR058W, strain fet3, stronger effect = lower value 1.02 | locus YMR078C, strain ctf18, stronger effect = lower value 0.963 | locus YMR125W, strain sto1, stronger effect = lower value 1.06 | locus YMR129W, stronger effect = lower value 1.03 | locus YMR205C, strain PFK2, stronger effect = lower value 1.02 | locus YMR223W, strain ubp8, stronger effect = lower value 0.941 | locus YMR231W, strain pep5, stronger effect = lower value 1.01 | locus YMR307W, strain GAS1, stronger effect = lower value 1 | locus YNL067W, strain RPL9B, stronger effect = lower value 0.985 | locus YNL071W, strain lat1, stronger effect = lower value 1.03 | locus YNL153C, strain GIM3, stronger effect = lower value 0.987 | locus YNL183C, strain NPR1, stronger effect = lower value 0.99 | locus YNL209W, strain ssb2, stronger effect = lower value 1.02 | locus YNL233W, strain BNI4, stronger effect = lower value 0.997 | locus YNL248C, strain rpa49, stronger effect = lower value 1.02 | locus YNL250W, strain rad50, stronger effect = lower value 0.964 | locus YNL271C, strain bni1, stronger effect = lower value 0.978 | locus YNL298W, strain CLA4, stronger effect = lower value 0.983 | locus YNL307C, strain MCK1, stronger effect = lower value 0.973 | locus YNL322C, strain KRE1 (second series), stronger effect = lower value 1.02 | locus YNL322C, strain KRE1, stronger effect = lower value 0.987 | locus YNR049C, strain mso1, stronger effect = lower value 1.02 | locus YNR052C, strain pop2, stronger effect = lower value 0.989 | locus YOL012C, strain htz1 0.831 | locus YOL147C, strain pex11, stronger effect = lower value 0.971 | locus YOR001W, strain rrp6, stronger effect = lower value 1.01 | locus YOR061W, strain CKA2, stronger effect = lower value 0.951 | locus YOR069W, strain VPS5, stronger effect = lower value 0.992 | locus YOR070C, strain gyp1, stronger effect = lower value 1.01 | locus YOR080W, strain dia2, stronger effect = lower value 1.02 | locus YOR083W, strain WHI5, stronger effect = lower value 1.02 | locus YOR106W, strain vam3, stronger effect = lower value 1.04 | locus YOR136W, strain idh2, stronger effect = lower value 0.977 | locus YOR144C, strain elg1, stronger effect = lower value 0.97 | locus YOR184W, strain ser1, stronger effect = lower value 0.98 | locus YOR231W, strain MKK1, stronger effect = lower value 0.998 | locus YOR265W, strain rbl2, stronger effect = lower value 1.03 | locus YOR270C, strain vph1, stronger effect = lower value 1.08 | locus YOR290C, strain snf2, stronger effect = lower value 1.02 | locus YOR316C, strain cot1, stronger effect = lower value 0.971 | locus YPL051W, strain arl3, stronger effect = lower value 1.03 | locus YPL055C, strain LGE1, stronger effect = lower value 0.979 | locus YPL078C, strain atp4, stronger effect = lower value 1.03 | locus YPL106C, strain sse1, stronger effect = lower value 1.02 | locus YPL240C, strain hsp82, stronger effect = lower value 1.04 | locus YPL256C, strain CLN2, stronger effect = lower value 1.01 | locus YPR119W, strain clb2, stronger effect = lower value 0.968 | locus YPR141C, strain kar3, stronger effect = lower value 0.954 | locus YPR163C, strain tif3, stronger effect = lower value 0.967 | locus YPR167C, strain met16, stronger effect = lower value 0.958 | strain wtn01, stronger effect = lower value 1.03

From PubChem BioAssay AID1159580 (chemical genetic matrix, 2015)
